Measurements published in PubChem BioAssay (Tox21).
Where “and” joins values, the source holds several entries; their conditions need not be identical. Equal values may be shown once. Results filed as inconclusive are left out. More than one record can exist for a structure, and the calls need not agree. Calls of active or inactive are those of the source. Unless noted, calls come from the whole dose curve; as a rule, active = well fitted curve in the direction sought with a large enough effect in the repeat runs; inconclusive = weak or mixed curves; inactive = no such curve, though single readings can be large; an effect the other way counts as inactive or inconclusive.

Columns and labels:
[1] = molecular target: Retinoic acid receptor RXR-alpha (Homo sapiens) (UniProt P19793); experiment: qHTS assay to identify small molecule agonists of the RXR signaling pathway (AID 1159527; calls by dose curve; note: nearly all actives have a fitted effect of over 35% in size; note: potency is the fitted concentration of half-maximal effect)
Chain of Retinoic acid receptor RXR-alpha (Homo sapiens) (P19793 whole entry, looked up): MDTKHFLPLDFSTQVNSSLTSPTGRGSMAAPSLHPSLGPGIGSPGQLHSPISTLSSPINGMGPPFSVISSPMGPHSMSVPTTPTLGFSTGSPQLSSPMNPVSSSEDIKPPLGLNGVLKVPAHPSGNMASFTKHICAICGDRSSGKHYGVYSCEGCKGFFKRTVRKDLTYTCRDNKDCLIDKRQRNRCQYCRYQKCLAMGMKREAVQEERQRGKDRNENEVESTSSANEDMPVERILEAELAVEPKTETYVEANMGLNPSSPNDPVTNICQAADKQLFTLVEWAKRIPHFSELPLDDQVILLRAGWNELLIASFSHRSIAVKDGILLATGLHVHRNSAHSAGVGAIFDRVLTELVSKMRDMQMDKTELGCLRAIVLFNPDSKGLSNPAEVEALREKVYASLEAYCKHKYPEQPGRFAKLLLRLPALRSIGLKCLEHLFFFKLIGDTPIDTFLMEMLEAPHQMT
In short: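 Fluorescence ratio readout (460 vs 530 nm) from GeneBLAzer RXR-alpha HEK 293T cells after 16 hr compound treatment; cells seeded 5 hr beforehand in low-serum, charcoal-stripped medium.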

[2] = qHTS assay to identify small molecule agonists of the RXR signaling pathway - cell viability counter screen (AID 1159529);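 note: HEK 293T cells carrying an RXR-alpha UAS beta-lactamase reporter; series mostly up to about 77 µM; nearly all actives have a fitted effect of over 50% in size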
In short: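 Viability read-out for the RXR-alpha agonist qHTS: luminescent CellTiter-Glo signal after 30 min at RT. HEK 293T bla reporter cells, 2% charcoal-stripped FBS, 16 hr compound incubation; tetraoctyl ammonium bromide as cytotoxic control.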

[3] = qHTS assay to identify small molecule antagonists of the retinoid acid receptor (RAR) signaling pathway - cell viability counter screen (AID 1159551); note: nearly all actives have a fitted effect of over 35% in size
In short: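 Retinol-stimulated (1 uM final) C3RL4 cells, compound 6 h, 37 C; readout CellTiter-Glo luminescence (ATP) after 30 min RT incubation.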

[4] = qHTS assay to identify small molecule antagonists of the estrogen related receptor (ERR) signaling pathway from Tox21 library - cell viability counter screen (AID 1224834); note: nearly all actives have a fitted effect of over 30% in size
In short: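 After 17.5 h of compound exposure at 37 C, ERR cells are incubated with CellTiter-Fluor for 30 min and fluorescence intensity serves as the viability measure.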

[5] = molecular target: Luciferin 4-monooxygenase (Photinus pyralis) (UniProt P08659); experiment: qHTS assay to identify small molecule inhibitors of firefly luciferase (AID 1224835); note: nearly all actives have a fitted effect of over 25% in size; note: potency is the fitted concentration of half-maximal effect; for activity change, negative = inhibition: series mostly up to about 120 µM
Chain of Luciferin 4-monooxygenase (Photinus pyralis) (P08659 whole entry, looked up): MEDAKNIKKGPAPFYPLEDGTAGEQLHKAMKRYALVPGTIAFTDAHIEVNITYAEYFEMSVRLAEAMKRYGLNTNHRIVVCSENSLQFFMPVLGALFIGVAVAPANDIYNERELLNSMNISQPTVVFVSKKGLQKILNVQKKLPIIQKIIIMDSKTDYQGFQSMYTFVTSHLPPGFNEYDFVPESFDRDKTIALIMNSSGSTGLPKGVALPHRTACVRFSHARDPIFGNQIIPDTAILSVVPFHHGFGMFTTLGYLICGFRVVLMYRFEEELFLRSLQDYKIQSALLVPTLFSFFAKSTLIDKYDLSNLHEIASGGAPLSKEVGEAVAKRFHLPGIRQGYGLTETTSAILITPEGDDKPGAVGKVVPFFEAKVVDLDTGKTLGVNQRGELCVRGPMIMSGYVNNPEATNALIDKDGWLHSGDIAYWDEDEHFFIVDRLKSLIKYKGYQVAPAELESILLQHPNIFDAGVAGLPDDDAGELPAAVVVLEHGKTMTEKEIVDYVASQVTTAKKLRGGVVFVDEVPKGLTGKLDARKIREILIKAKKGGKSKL
In short: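 Inhibition of purified Photinus luciferase is measured by luminescence. Substrate levels (D-luciferin, ATP) sit at their KM values. Each compound is tested in a concentration series.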

[6] = qHTS assay to identify small molecule agonists of the constitutive androstane receptor (CAR) signaling pathway - cell viability counter screen (AID 1224836); note: series mostly up to about 92 µM; nearly all actives have a fitted effect of over 45% in size
In short: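 Multiplexed viability check: HepG2-CYP2B6-hCAR cells, 15-point compound dosing, 0.75 uM PK11195 final, 23 h at 37 C, CellTiter-Fluor fluorescence.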

[7] = qHTS assay to identify small molecule antagonists of the constitutive androstane receptor (CAR) signaling pathway - cell viability counter screen (AID 1224837); note: series mostly up to about 92 µM; nearly all actives have a fitted effect of over 45% in size
In short: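 Counter screen run in HepG2-CYP2B6-hCAR cells: 4 hr settle, compound titration (15 concentrations) with 50 nM CITCO, 23 hr at 37 C/5% CO2, CellTiter-Fluor fluorescence.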

[8] = qHTS assay to identify small molecule antagonists of the estrogen related receptor signaling pathway with the pleiotropic PPARgamma coactivator (PGC) from Tox21 10K library - cell viability counter screen (AID 1224840; active = well fitted cell-killing curve with a large enough effect in the repeat runs, not every such curve was filed as active; note: nearly all actives have a fitted effect of over 40% in size)
In short: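 Following seeding of 2,000 PGC/ERR cells/well and 6 hours' incubation, test compounds were delivered in DMSO. The plates then sat 17.5 hours at 37 C before a fluorogenic live-cell protease reagent (CellTiter-Fluor) was read after 30 min.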

[9] = molecular target: Thyrotropin receptor (Homo sapiens) (UniProt P16473); experiment: qHTS assay to identify small molecule agonists of the thyroid stimulating hormone receptor (TSHR) signaling pathway (AID 1224843; calls by dose curve; note: nearly all actives have a fitted effect of over 45% in size; note: potency is the fitted concentration of half-maximal effect)
Chain of Thyrotropin receptor (Homo sapiens) (P16473 whole entry, looked up): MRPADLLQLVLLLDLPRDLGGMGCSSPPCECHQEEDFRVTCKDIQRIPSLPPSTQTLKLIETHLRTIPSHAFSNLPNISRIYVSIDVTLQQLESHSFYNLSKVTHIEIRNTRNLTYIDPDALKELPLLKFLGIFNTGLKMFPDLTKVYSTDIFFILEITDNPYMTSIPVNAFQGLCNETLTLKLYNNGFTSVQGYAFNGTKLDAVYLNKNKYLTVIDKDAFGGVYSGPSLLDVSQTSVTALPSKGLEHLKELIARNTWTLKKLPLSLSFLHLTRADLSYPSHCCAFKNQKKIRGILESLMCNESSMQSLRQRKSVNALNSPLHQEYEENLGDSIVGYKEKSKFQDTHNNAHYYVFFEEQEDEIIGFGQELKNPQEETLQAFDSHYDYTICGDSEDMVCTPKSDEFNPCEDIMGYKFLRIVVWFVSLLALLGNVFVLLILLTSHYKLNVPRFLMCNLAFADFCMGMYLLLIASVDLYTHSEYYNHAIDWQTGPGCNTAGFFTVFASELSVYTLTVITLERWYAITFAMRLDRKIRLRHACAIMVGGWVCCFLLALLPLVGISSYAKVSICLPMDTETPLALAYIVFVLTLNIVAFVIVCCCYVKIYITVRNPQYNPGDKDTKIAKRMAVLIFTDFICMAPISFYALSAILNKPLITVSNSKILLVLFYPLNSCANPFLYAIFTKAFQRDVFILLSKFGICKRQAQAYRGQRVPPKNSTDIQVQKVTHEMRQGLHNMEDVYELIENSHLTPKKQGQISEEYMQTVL
In short: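 HEK293 cells stably bearing the thyrotropin receptor were plated at 800 cells/well and challenged with compound (30 min, RT). Accumulated cAMP was quantified via cAMP-d2 competing for cryptate-tagged antibody.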

[10] = qHTS assay to identify small molecule agonists of the hypoxia (HIF-1) signaling pathway - cell viability counter screen (AID 1224844; calls by dose curve; note: nearly all actives have a fitted effect of over 50% in size)
In short: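 Cells (HRE-bla ME-180, 2,000 per well) sat 5 hrs at 37C, got compound for 17 hrs, were read for CCF4-AM FRET, and were finally lysed with CellTiter-Glo for a 30 min room-temperature luminescence read.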

[11] = qHTS assay to identify small molecule agonists of H2AX (AID 1224845; active = well fitted activation curve with a large enough effect in the signal ratio in the repeat runs, not every such curve was filed as active; the % refers to the signal ratio)
In short: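 Phospho-H2AX Ser139 measured by HTRF (ex 320 nm; em 665 and 620 nm) after 24 hr antibody incubation. Compounds, 15 concentrations, 0.76% DMSO, were applied to CHO-K1 cells for 3hr at 37C before lysis.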

[12] = qHTS assay to identify small molecule agonists of the hypoxia (HIF-1) signaling pathway (AID 1224846; active = well fitted activation curve with a large enough effect in the signal ratio in the repeat runs, not every such curve was filed as active; the % refers to the signal ratio)
In short: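 A low-serum medium (0.5% dialyzed FBS) holding 2,000 HRE-bla ME-180 cells per well is preincubated for 5 hrs, dosed with compounds by pintool, and kept a further 17 hrs at 37C, 5% CO2 before CCF4-AM FRET detection of beta-lactamase.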

[13] = qHTS assay to identify small molecule agonists of H2AX - cell viability counter screen (AID 1224847; calls by dose curve; note: nearly all actives have a fitted effect of over 30% in size; note: potency is the fitted concentration of half-maximal effect;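 for activity change, negative = cytotoxicity: wild-type CHO-K1 cells; top concentration of the series differs between compounds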)
In short: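 After overnight plating of 1000 CHO-K1 cells per well, a 15-concentration compound series was applied for 3 hr at 37C. Luminescence from CellTiter-Glo, read following 30 min at room temperature, reflected cell viability.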

[14] = qHTS assay to identify small molecule antagonists of the retinoic acid receptor (RAR) signaling pathway (AID 1159552; note: nearly all actives have a fitted effect of over 50% in size; note: potency is the fitted concentration of half-maximal effect)
In short: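 Using a RARE-driven luciferase construct in C3RL4 cells, retinol at 1 uM final provided the agonist stimulus while compounds were co-applied. After 6 hours at 37 C, luminescence was recorded to flag inhibitors of retinol signaling.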

[15] = qHTS assay to identify small molecule agonists of the retinoic acid receptor (RAR) signaling pathway (AID 1159553)
In short: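 Reporter readout comes from luciferase under RARE control in C3RL4 cells; compound exposure lasts 6 hr at 37 C in 5% CO2, and luminescence is recorded following a 30 min room-temperature incubation with reagent.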

[16] = molecular target: Nuclear receptor subfamily 1 group I member 3 (Homo sapiens) (UniProt Q14994); experiment: qHTS assay to identify small molecule antagonists of the constitutive androstane receptor (CAR) signaling pathway (AID 1224838);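 note: HepG2 cells stably expressing hCAR with CYP2B6 luciferase reporter stimulated by CITCO; nearly all actives have a fitted effect of over 40% in size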; note: potency is the fitted concentration of half-maximal effect
Chain of Nuclear receptor subfamily 1 group I member 3 (Homo sapiens) (Q14994 whole entry, looked up): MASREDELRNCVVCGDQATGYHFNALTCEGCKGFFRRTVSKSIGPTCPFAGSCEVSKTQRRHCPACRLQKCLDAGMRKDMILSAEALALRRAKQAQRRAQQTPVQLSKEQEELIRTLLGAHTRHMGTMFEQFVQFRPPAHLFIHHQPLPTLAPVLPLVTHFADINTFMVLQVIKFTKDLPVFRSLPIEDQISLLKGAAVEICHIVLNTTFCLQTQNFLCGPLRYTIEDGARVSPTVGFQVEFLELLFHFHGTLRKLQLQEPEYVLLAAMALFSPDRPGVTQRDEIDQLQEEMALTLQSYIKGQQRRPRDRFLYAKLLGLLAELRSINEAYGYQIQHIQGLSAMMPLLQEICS
In short: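 Cell line: HepG2 double-stable for hCAR and CYP2B6-2.2kb reporter. Agonist: CITCO, 50 nM final. Compounds: 15 concentrations, 24 h, 37 C. Detection: ONE-Glo luminescence.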

[17] = qHTS assay to identify small molecule antagonists of the estrogen related receptor signaling pathway with the pleiotropic PPARgamma coactivator (PGC) from Tox21 10K library (AID 1224841; call rule not given here; note: actives are mostly falling curves and most rising ones were filed inactive; nearly all actives have a fitted effect of over 50% in size; note: potency is the fitted concentration of half-maximal effect)
In short: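 qHTS antagonist format: PGC/ERR cells, 2k/well, compound in DMSO by pin transfer after 6 h attachment, 18 h treatment at 37 C, One-Glo luminescence read at 30 min.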

[18] = molecular target: Nuclear receptor subfamily 1 group I member 3 (Homo sapiens) (UniProt Q14994); experiment: qHTS assay to identify small molecule agonists of the constitutive androstane receptor (CAR) signaling pathway (AID 1224839); note: nearly all actives have a fitted effect of over 15% in size; note: potency is the fitted concentration of half-maximal effect;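 for activation: HepG2 cells stably carrying human CAR and a CYP2B6 luciferase reporter; series mostly up to about 92 µM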
In short: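 Using human hepatoma HepG2 cells engineered with hCAR and a CYP2B6-2.2kb reporter, 15-concentration compound series were incubated 24 h alongside PK11195 at 0.75 uM final, with luminescence quantified afterwards.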

[19] = qHTS assay to identify small molecule antagonists of the estrogen related receptor (ERR) signaling pathway - cell viability counter screen (AID 1224818); note: series mostly up to about 46 µM
In short: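 After a 6 h pre-incubation, ERR cells were dosed by pin tool with compounds, positive/negative controls or DMSO alone. Following 17.5 h at 37 C and 30 min with CellTiter-Fluor, fluorescence was recorded.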

[20] = qHTS assay to identify small molecule antagonists of the estrogen related receptor signaling pathway with the pleiotropic PPARgamma coactivator (PGC) cell viability counter screen (AID 1224822; note: series mostly up to about 46 µM)
In short: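 PGC/ERR cells were plated at 2,000 per well and allowed 6 h to settle before compound addition. Following 17.5 h at 37 C, CellTiter-Fluor reagent was added and fluorescence was read 30 min later.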
% is set by controls: 0 for no effect and ±100 for the full control effect.

CCCCCCCCCCCCCCO
inactive: Potency [1] | Potency [2] | outcome [3] | Potency [4] | Potency [6] | Potency [7] | Potency [8] | Potency [9] | Potency [10] | Potency [11] | outcome [12] | Potency [13]
active: Potency [5] 22.7 µM

OCC(CO)(CBr)CBr
inactive: Potency [1] | Potency [2] | outcome [3] | Potency [14] | Potency [15] | Potency [4] | Potency [5] | Potency [6] | Potency [16] | Potency [8] | Potency [17] | Potency [9] | Potency [11] | Potency [13]

FC(F)(F)c1ccc(Cl)c(Cl)c1
inactive: Potency [1] | Potency [2] | outcome [3] | Potency [4] | Potency [5] | Potency [6] | Potency [7] | Potency [8] | Potency [9] | Potency [11] | outcome [12] | Potency [13]

CCCCCCCC(=O)OC
inactive: Potency [1] | Potency [2] | outcome [3] | Potency [4] | Potency [5] | Potency [6] | Potency [7] | Potency [16] | Potency [18] | Potency [8] | Potency [9] | Potency [10] | Potency [11] | outcome [12] | Potency [13]

O=C(O)c1ccc(C(=O)O)cc1
inactive: Potency [1] | Potency [2] | outcome [3] | Potency [4] | Potency [5] | Potency [6] | Potency [7] | Potency [16] | Potency [8] | Potency [9] | Potency [10] | Potency [11] | outcome [12] | Potency [13]

O=C(O)CC(C(=O)O)C(CC(=O)O)C(=O)O (stereo not given)
268 nM (active) and inactive: Potency [9]
inactive: Potency [1] | Potency [2] | outcome [3] | Potency [14] | Potency [15] | Potency [4] | Potency [5] | Potency [6] | Potency [16] | Potency [8] | Potency [10] | Potency [11] | outcome [12] | Potency [13]

O=C=NCCCCCCN=C=O
23.8 µM (active) and inactive: Potency [16]
inactive: Potency [1] | Potency [2] | outcome [3] | Potency [14] | Potency [15] | Potency [4] | Potency [5] | Potency [6] | Potency [8] | Potency [9] | Potency [11] | Potency [13]

c1ccc2c(c1)ccc1ccccc12
inactive: Potency [1] | Potency [2] | outcome [3] | Potency [14] | Potency [15] | Potency [4] | Potency [6] | Potency [16] | Potency [8] | Potency [17] | Potency [10] | Potency [11] | outcome [12] | Potency [13]
active: Potency [5] 34.6 µM and 56.4 µM

C=C(C)C(=O)Nc1ccc(Cl)c(Cl)c1
inactive: Potency [1] | Potency [2] | outcome [3] | Potency [4] | Potency [5] | Potency [6] | Potency [16] | Potency [8] | Potency [9] | Potency [10] | Potency [11]
active: Potency [18] 55 µM and 48.4 µM | Potency [13] 102 µM

CCN(CC)CCCC(C)Nc1ccnc2cc(Cl)ccc12 (stereo not given)
inactive: activation [1] -0.146% [at 15.8 µM] | activity change, negative = cytotoxicity [2] -13.3% [at 6.97 µM] and -18.7% [at 15.8 µM] | activity change, negative = cytotoxicity [3] 1.59% [at 8.39 µM] and -1.6% [at 19 µM] | outcome [19] | viability change, negative = cytotoxic [4] -0.582% [at 8.39 µM] | activity change, negative = inhibition [5] -0.277% [at 10.5 µM] and -0.0339% [at 23.6 µM] | viability change, negative = cytotoxic [6] -3.22% [at 8.39 µM] | viability change, negative = cytotoxic [8] -1.36% [at 8.39 µM] and -20.9% [at 19 µM] | activation (H2AX phosphorylation) [11] 3.5% [at 14 µM] and -4.76% [at 31.6 µM] | activity change, negative = cytotoxicity [13] 0.575% [at 14 µM] and -2.97% [at 31.6 µM]

CC1CCC2CC1C2(C)C (stereo not given)
inactive: Potency [1] | Potency [2] | outcome [3] | Potency [4] | Potency [5] | Potency [6] | Potency [7] | Potency [16] | Potency [18] | Potency [8] | Potency [9] | Potency [11] | Potency [13]

CC(C)(N)CO
inactive: Potency [1] | Potency [2] | outcome [3] | Potency [4] | Potency [5] | Potency [6] | Potency [16] | Potency [18] | Potency [8] | Potency [17] | Potency [9] | Potency [10] | Potency [11] | Potency [13]

O=P(OC(CCl)CCl)(OC(CCl)CCl)OC(CCl)CCl
inactive: Potency [1] | Potency [2] | outcome [3] | Potency [15] | Potency [5] | Potency [6] | Potency [8] | outcome [12] | Potency [13]
inactive and 27.3 µM (active): Potency [14]
active: Potency [17] 54.2 µM and 54.5 µM

COc1ccc2cc([C@H](C)C(=O)O)ccc2c1
inactive: Potency [1] | Potency [2] | outcome [3] | outcome [19] | outcome [20] | Potency [4] | Potency [6] | Potency [7] | Potency [16] | Potency [8] | Potency [9] | Potency [11] | Potency [13]

OCc1cccnc1
inactive: Potency [1] | Potency [2] | outcome [3] | Potency [4] | Potency [5] | Potency [6] | Potency [7] | Potency [8] | Potency [10] | Potency [11] | Potency [13]

CCCCC(CC)COC(=O)CS (stereo not given)
inactive: Potency [1] | Potency [2] | outcome [3] | Potency [14] | Potency [15] | Potency [4] | Potency [5] | Potency [6] | Potency [8] | Potency [17] | Potency [9] | Potency [10] | Potency [11] | Potency [13]

Cc1occc(=O)c1O
inactive and 12.9 µM (active): Potency [1]
inactive and 50.9 µM (active): Potency [16]
inactive: Potency [2] | outcome [3] | Potency [4] | Potency [5] | Potency [6] | Potency [7] | Potency [18] | Potency [8] | Potency [9] | Potency [10] | Potency [11] | outcome [12] | Potency [13]

O=C(O)CCCCCCCCCCC(=O)O
inactive and 1 nM (active): Potency [16]
inactive: Potency [1] | Potency [2] | outcome [3] | Potency [4] | Potency [5] | Potency [6] | Potency [7] | Potency [18] | Potency [8] | Potency [9] | Potency [10] | Potency [11] | outcome [12] | Potency [13]
